In PubChem BioAssay (EPA / NIEHS):
Calls of active or inactive are those of the source. Rule for the calls: active = hit-call score of the fitted dose curve at least 0.9, where 1 is the maximum; inactive = score below 0.9.

Experiment: CCTE_Shafer_MEA_acute_per_network_burst_electrodes_number_mean: CCTE's Neural Acute Assay for Mean Number of Electrodes in a Network Burst, Shafer Lab (AID 2284021);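 note: curves fitted for decreases only so hits reduce electrodes per burst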
Protocol: CCTE_Shafer_MEA_acute assay is conducted using Axion Biosystems 48 well microelectrode array (MEA) plates and Maestro recording system. Each well of the MEA plate contains a grid of 16 microelectrodes embedded in the culture surface. Electrically active cells, such as neurons, can be cultured over the electrodes, and electrical activity in these cells can be recorded extracellularly. The spontaneous firing of neurons is captured from each electrode on a microsecond timescale providing both temporally and spatially precise data. […] The CCTE_Shafer_MEA_acute assay uses primary cultures of rat cortical neurons. As these cultures mature over time, neural networks develop functional activity and form cohesive networks in which electrical activity can be highly coordinated. Baseline 40-minute recordings are made on days post-plating 13 or 15, followed by a secondary 40-minute recording after chemical exposure.CCTE_Shafer_MEA_acute_per_network_burst_electrodes_number_mean is a component of the CCTE_Shafer_MEA_acute assay. It measures the average number of electrodes with activity during a network burst (a temporally-clustered group of action potential firing across multiple electrodes) in a recording in a microelectrode array (MEA) using Axion Biosystems Maestro 768 channel amplifier with the AxIS adaptive spike detector. The recordings before and after chemical treatment are used to calculate a percent change in the mean number of electrodes participating in network bursts in each well.Data from the assay component CCTE_Shafer_MEA_acute_per_network_burst_electrodes_number_mean was analyzed into 1 assay endpoint. This assay endpoint, CCTE_Shafer_MEA_acute_per_network_burst_electrodes_number_mean, was analyzed in the negative analysis fitting direction relative to DMSO as the negative control and baseline of activity. Using a type of functional reporter, gain or loss-of-signal activity can be used to understand electrical activity.
Spontaneous activity in the cortical cultures was recorded using an Axion Biosystems Maestro 768 channel amplifier and Axion Integrated Studios (AxIS) v1.8 (or later) software. The amplifier recorded from all channels simultaneously (gain = 1200 x; sampling rate = 12.5 kHz/channel): raw signals were filtered with a Butterworth band-pass filter (300-5000 Hz), which filters out slower local field potentials leaving only fast potentials, i.e., "spikes", arising from extracellular currents associated with action potentials (Pine 2006; Wheeler and Nam 2011). On-line spike detection of filtered signals was conducted with the AxIS adaptive spike detector, using a threshold of 8x the root mean squared (rms) noise on each channel. Any electrodes with rms noise levels greater than 5 uV were grounded (e.g., no data were recorded). Once grounded, an electrode was grounded for the duration of the experiment. All recordings were conducted at 37 C. Wells were deemed usable if on the day of the exposure >/= 10 electrodes were active (defined as >/= 5 spikes/min). On DIV 13 or 15, a minimum of three wells from one cortical culture preparation were treated with each compound (0.03-40 uM). Prior to recording baseline activity, each mwMEA plate was placed in the Maestro at 37 C and allowed to sit for 20 min while firing rates stabilized. Baseline activity (40 min) was recorded before the addition of each compound. An additional 40 min of spontaneous activity was recorded in the presence of each compound. Changes in network parameters relative to baseline were assessed following compound treatment.

SMILES	outcome	AC50
NCC1(Cc2noc(=O)[nH]2)CCCCC1	inactive	
Cc1ccc2ncccc2c1	inactive	
CC(=O)C(C)=CC1C(C)=CCCC1(C)C (stereo unspecified)	inactive	
CN[C@H]1CC[C@@H](c2ccc(Cl)c(Cl)c2)c2ccc(S(N)(=O)=O)cc21		29.9 µM (active)
CCOC(=O)C(C)(C)Oc1ccc(Cl)cc1	inactive	
C=CCOC(=O)c1ccccc1C(=O)OCC=C	inactive	
COc1ccc2c(c1)c(CC(=O)O)c(C)n2C(=O)c1ccc(Cl)cc1	inactive	
COc1ccc(S(=O)(=O)N2C(=O)[C@@](c3ccccc3OC)(N3C[C@H](O)C[C@H]3C(=O)N(C)C)c3cc(Cl)ccc32)c(OC)c1	inactive	
c1cc(-c2ccncc2)ccn1	inactive	
O=C(O)CCCCC(=O)O	inactive	
CC(=O)Oc1ccccc1C(=O)O	inactive	
Nc1nc(N)c2nc(CNc3ccc(C(=O)N[C@@H](CCC(=O)O)C(=O)O)cc3)cnc2n1	inactive	
C=CCc1ccc(O)c(OC)c1	inactive	
NS(=O)(=O)c1cc2c(cc1Cl)NCNS2(=O)=O	inactive	
Clc1cc(Cl)c(Cl)cc1Cl	inactive	
Nc1ccc2c(c1)C(=O)c1ccccc1C2=O	inactive	
Cc1ccc(C(C)C)c(O)c1	inactive	
CN1CCCC1=O	inactive	
FC(F)(F)C(F)(F)C(F)(F)C(F)(F)C(F)(F)C(F)(F)CCI	inactive	
CCCc1cc(=O)[nH]c(=S)[nH]1	inactive	
CCCCCCCCCCO	inactive	
CC(C)(C)c1cc(O)c(C(C)(C)C)cc1O	inactive	
Cc1ccc(C)c(O)c1C	inactive	
CNCc1cc(F)ccc1Oc1ccc(Cl)c(Cl)c1	inactive	
C[Si]1(C)O[Si](C)(C)O[Si](C)(C)O[Si](C)(C)O1	inactive	
Nc1ccccc1N	inactive	
